Source: PubChem BioAssay AID588726 (The Scripps Research Institute Molecular Screening Center, 2011)
The whole screen tested about 360,000 compounds, of which about 8,200 (2.3%) were called active. Cut-off read from the data, not from the text of the source: active = inhibition above about 27%; inactive = the rest. The full list was thinned out, with actives kept by preference.

Each compound was assayed against Fructose-bisphosphate aldolase (Mycobacterium tuberculosis (strain ATCC 25618 / H37Rv)) (UniProt P9WQA3) (assay: Mtb FBA enzyme inhibitors, primary screen, biochemical, fluorescence, strain H37Rv (AID 588726;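 note: 0% = vehicle and 100% = reference inhibitor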)). Settings: purified M. tuberculosis FBA, fluorescence read-out, at 1 µM, hits give high values.
Chain of Fructose-bisphosphate aldolase (Mycobacterium tuberculosis (strain ATCC 25618 / H37Rv)) (P9WQA3 whole entry, looked up): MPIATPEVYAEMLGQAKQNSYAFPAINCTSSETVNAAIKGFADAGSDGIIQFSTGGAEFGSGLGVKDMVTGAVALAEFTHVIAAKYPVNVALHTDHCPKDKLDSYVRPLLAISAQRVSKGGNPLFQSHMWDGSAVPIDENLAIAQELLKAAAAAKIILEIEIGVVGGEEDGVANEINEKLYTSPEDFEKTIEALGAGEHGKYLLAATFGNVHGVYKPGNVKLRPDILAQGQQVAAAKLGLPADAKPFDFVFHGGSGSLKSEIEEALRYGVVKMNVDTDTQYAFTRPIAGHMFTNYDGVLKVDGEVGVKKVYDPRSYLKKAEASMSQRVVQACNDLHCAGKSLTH

SMILES | inhibition
O=C(c1ccccc1[N+](=O)[O-])N1CCC2(CC1)OCCO2 | 0.71% (inactive)
COc1ccc(N2CC(C(=O)NCCS(=O)(=O)N3CCN(c4ccccc4)CC3)CC2=O)cc1 (configuration not stated) | -1.82% (inactive)
Cc1noc(C)c1-c1ccc2ncnc(NC(C)c3ccco3)c2c1 (configuration not stated) | 8.84% (inactive)
CC(=O)c1ccc(NC(=O)CSc2nc3ccccc3c(=O)n2CCCN2CCOCC2)cc1 | -0.35% (inactive)
Nc1ncnc2c1ncn2[C@@H]1O[C@H](C(=O)N2CCCN(Cc3ccccc3F)CC2)[C@@H](O)[C@H]1O | -2.6% (inactive)
Cc1cc(-c2ccccc2)nc(N2CCC(C(=O)NC34CC5CC(CC(C5)C3)C4)CC2)n1 | 170% (active)
Cc1cc(C)cc(OCC(=O)OCC(=O)NC2CCCC2)c1 | -0.07% (inactive)
O=C(NCc1cccc(Cl)c1)C1CCN(c2nnc(N3CCCC3=O)s2)CC1 | -1.53% (inactive)
O=C(COC(=O)CNS(=O)(=O)c1ccc(F)c(F)c1F)NC1CCCC1 | -3.58% (inactive)
Cc1ccc(S(=O)(=O)N2CCN(C(=O)c3ccc(-n4cncn4)c([N+](=O)[O-])c3)CC2)cc1 | -0.25% (inactive)
COc1c(O)cccc1-c1nnn(CCC(=O)OCC(=O)c2ccccc2)n1 | 0.78% (inactive)
CCCNC(=O)c1c(N)n(-c2ccc(S(N)(=O)=O)cc2)c2nc3ccccc3nc12 | 102% (active)
Cc1ccc2nc(-c3ccccc3)c(CC3CCCCC3)n2c1 | 3.26% (inactive)
Cc1cccc(N2CC(C(=O)Nc3ccccc3N3CCCC3)CC2=O)c1C (configuration not stated) | 3.07% (inactive)
COc1ccc(NC(=O)C2Cc3c(-c4ccc5c(c4)OCO5)ccnc3O2)cn1 (configuration not stated) | 64.8% (active)
CC1=C(C(=O)OC2CCCCC2)C(c2cccnc2)n2ncnc2N1 (configuration not stated) | 1.05% (inactive)
Nc1c(-c2ccc(F)cc2)cnc2ncnn12 | 1.26% (inactive)
Nc1ccc2nn(-c3ccc(Cl)cc3)nc2c1 | 52.9% (active)
CCc1nc2c(OCCc3cccc(OC)c3)cccn2c1N(C)C(=O)c1ccc(C)cc1 | 1.14% (inactive)
Cc1c(CCC(=O)N[C@@H](CC(C)C)C(=O)O)c(=O)oc2c(C)c3oc4c(c3cc12)CCCC4 | 13.8% (inactive)
COc1cccc(NC(=O)COc2cc(C)cc3oc(=O)cc(C)c23)c1 | 7.86% (inactive)
Cc1ccc(S(=O)(=O)N2CCN(C(=O)CSc3cc(C)ccc3C)CC2)c(C)c1 | 29.2% (active)
c1cnc(NC2C3CC4CC(C3)CC2C4)nc1 (configuration not stated) | 1.67% (inactive)

SMILES | inhibition
COc1ccccc1C(=O)NCC(=O)NCCSc1ccc(Br)cc1 | -1.16% (inactive)
Cc1ccsc1C(=O)N[C@@H](C)c1nnc2ccccn12 | 51.8% (active)
COc1ccccc1CCNC(=O)C1CCN(C(=O)/C=C/c2ccccc2)CC1 | 81.2% (active)
Cc1ccc(S(=O)(=O)c2cc3c(=O)n4cccc(C)c4nc3n(CCc3ccccc3)c2=N)cc1C | -2.09% (inactive)
Cc1noc(C)c1C(=O)NCCc1ccc(S(N)(=O)=O)cc1 | 0.56% (inactive)
O=C(O)CCN1C(=O)CC2(CCCCC2)C1=O | 1.19% (inactive)
CCOC(=O)c1cc(C)sc1NC(=O)C1CCC1 | 4.25% (inactive)
CC1CCCC(NC(=O)c2cc(-c3ccncc3)nc3ccccc23)C1C (configuration not stated) | 4% (inactive)
C=CCn1c(=O)n(C)c2c(=O)n(C)c(=O)n(C)c21 | 1.89% (inactive)
O=C1[C@@H](c2ccccc2)[C@@H](c2ccccc2)N1c1cccnc1 | 4.74% (inactive)
CC[C@@H](C)[C@H](NC(=O)CCc1c(C)c2cc3c4c(oc3c(C)c2oc1=O)CCCC4)C(=O)O | 27.5% (active)
CCCN(CCC)CCCNC(=O)CNC(=O)c1nn(-c2ccc(OC)cc2)c(=O)c2ccccc12 | 1.04% (inactive)
Cc1c(CCC(=O)O)c(=O)oc2cc(OCc3ccc(Br)cc3)ccc12 | 46.6% (active)
CCCCn1c(-c2cccc(C)c2)nc2cc3[nH]c(=O)c(C(C)C)nc3cc21 | 87.6% (active)
COC(=O)c1ccc(NC(=O)CSc2nncn2-c2cccnc2)cc1 | 0.47% (inactive)
COc1ccc(NC2CC(=O)N(C)C2=O)cc1 (configuration not stated) | 1.09% (inactive)
CCOc1ccc(CCNC(=O)COC(=O)c2c(OC)cccc2OC)cc1OCC | -0.8% (inactive)
C=CCC1(C(=O)N(C)Cc2ccccc2)CCN(C(=O)OC(C)(C)C)CC1 | -0.41% (inactive)
COc1ccc(-n2cnc3cc(NCc4ccco4)ccc32)cc1 | -1.49% (inactive)
Cc1cc(=O)oc(C)c1C(=O)NC1CC(C)(C)NC(C)(C)C1 | 0.07% (inactive)
CCOc1ccc(-n2c(SCC(N)=O)nnc2-c2ccco2)cc1 | 0.41% (inactive)
CN(CCNC(=O)c1cc2c(-c3ccccc3F)nn(C)c2s1)C1CCCCC1 | 73.3% (active)
Cc1cc(C)c2c(Cn3ccnc3)cc(=O)oc2c1 | 0% (inactive)

SMILES | inhibition
CC(=O)N(CN1C(=O)C2C3C=CC(C3)C2C1=O)c1cccc(Cl)c1 (configuration not stated) | -0.27% (inactive)
O=C(CCc1ccccc1)Nc1nn[nH]n1 | 2.03% (inactive)
COc1cc(C(=O)NCc2nnc(SCC(=O)Nc3nc4ccc(C)cc4s3)o2)cc(OC)c1OC | 1.7% (inactive)
CCCc1nc2sc3c(c2c(=O)n1NC(=O)CCCl)CCCC3 | -0.17% (inactive)
COc1ccc(C(=O)N(CCN2CCOCC2)CC(=O)NC2CCCC2)cc1OC | -0.65% (inactive)
CCOC(=O)c1cc(=O)c2ccc(OCc3ccccc3)cc2o1 | 2.55% (inactive)
Cc1cc(Br)ccc1SCC(=O)OCC(=O)NCc1ccc2c(c1)OCO2 | -1.37% (inactive)
Cc1csc2nc(O)c(C(=O)NCCN3CCOCC3)c(=O)n12 | 0.68% (inactive)
CC(C)c1ccc(N(C(=O)c2ccco2)C(C(=O)NC2CCCC2)c2cccnc2)cc1 (configuration not stated) | -3.97% (inactive)
O=C(NCc1ccco1)c1cccc(-c2ccc3nncn3c2)c1 | -0.68% (inactive)
COc1ccc(CNC(=O)c2ccc(NS(=O)(=O)c3ccc4[nH]c(=O)[nH]c4c3)cc2)cc1OC | -1.09% (inactive)
COc1ccc(C(C(=O)NC2CCCCC2)N(C(=O)Cc2c[nH]c3ccccc23)c2ccccc2)cc1OC (configuration not stated) | -0.54% (inactive)
COc1cccc(CNC(=O)C(=O)NCCC2CCCCN2S(=O)(=O)c2ccc(C)cc2)c1 (configuration not stated) | 1.18% (inactive)
CCc1ccc(C(=O)NC(=S)Nc2ccccc2N2CCOCC2)cc1 | 0.12% (inactive)
COc1cc(CN2CCCN(C)CC2)c([N+](=O)[O-])cc1OC | 2.5% (inactive)
Cc1cccc(-c2cnc(C(O)c3ccc4ccccc4c3)[nH]2)c1 (configuration not stated) | -1.57% (inactive)
CCOCCCNC(=O)C(NC(=O)CNC(=O)c1ccccc1)c1ccc(C)cc1 (configuration not stated) | -3.14% (inactive)
N#CC1=C(N)Oc2[nH]c(=S)[nH]c(=O)c2C12C(=O)Nc1ccccc12 (configuration not stated) | 126% (active)
C/C(=N\NC(=O)c1cc(-c2ccc(O)cc2)nc2ccccc12)c1cccnc1 | 0.88% (inactive)
CCCCn1c(N)c(N(Cc2ccccc2OC)C(=O)COc2cc(C)ccc2Cl)c(=O)[nH]c1=O | 1.47% (inactive)
COCCn1c(=O)[nH]c2cc(C(=O)NCc3cccnc3)ccc2c1=O | 12.2% (inactive)
CN1C(=O)c2ccc(NC(=O)C3CCCCC3)cc2C1=O | 33.2% (active)
O=C(CN(C(=O)c1nsc(Cl)c1Cl)c1cccc(F)c1)NC1CCCC1 | 0.07% (inactive)

SMILES | inhibition
Cc1ccc(C=O)c([B-](F)(F)F)c1 | 2.07% (inactive)
COc1ccccc1C(=O)Nn1c(-c2cccs2)nc2ccccc2c1=O | 0.05% (inactive)
COC(=O)C1=CO[C@@H](O[C@@H]2O[C@H](CO)[C@@H](O)[C@H](O)[C@H]2O)C2C1C[C@H](O)[C@@H]2C (some centres not stated) | -0.2% (inactive)
O=C(NCCN1CCN(Cc2ccccc2)CC1)c1cc2c(=O)[nH]c3ccccc3c2s1 | 47.8% (active)
COc1cc(C(F)(F)F)nc2c(Br)c(C(C)(C)C)nn12 | 36.7% (active)
COc1ccc(-c2nc3cc(C)ccn3c2NC2CCCCC2)cc1SC1CCCCC1 | 27.2% (active)
COc1cccc(CN2CCC(C(=O)NC(c3ccc4c(c3)OCO4)c3ccccn3)CC2)c1 (configuration not stated) | 0.6% (inactive)
COc1cccc(N(C(=O)c2ccn[nH]2)C2(C(=O)Nc3c(C)cccc3C)CCCCC2)c1 | -2.93% (inactive)
CN(CC(=O)Nc1ccc(F)cc1)CC(=O)N1CCCCC1 | -1.7% (inactive)
CSCCC(Nc1ccc(S(=O)(=O)N2CCOCC2)cc1[N+](=O)[O-])C(=O)OCC(=O)N(C(C)C)C(C)C (configuration not stated) | -2.32% (inactive)
COc1ccc2c(c1)CCc1cn3ncc(C#N)c3nc1-2 | 522% [above what the read-out allows, likely interference] (active)
O=C(NCC1CC1)c1onc(CSc2ccccc2)c1C(=O)NCC1CC1 | 3.54% (inactive)
COc1ccc(-c2c(C(C)=O)c(C)nc3sc4c(=O)n(-c5ccc(C)cc5)nnc4c23)cc1 | 3.94% (inactive)
Cc1ccc(C(=O)OCC(=O)NC(=O)Cc2ccccc2)c(O)c1 | -0.03% (inactive)
COc1ccc2c(c1)NP(=S)(c1ccccc1)N2 (configuration not stated) | 18.1% (inactive)
CCN(C(=O)COC(=O)c1c(C)nn(-c2ccccc2)c1Cl)c1c(N)n(Cc2ccccc2)c(=O)[nH]c1=O | -2.12% (inactive)
Cc1ccc(-n2c(SCC(=O)N3CCC(C(=O)O)CC3)nc3ccccc3c2=O)cc1C | -6.87% (inactive)
COCC(=O)N(C)[C@H]1C[C@H]2c3cc(Oc4ccccc4C)ccc3CCN2C(=O)[C@H]1[C@H](C)O | 0.95% (inactive)
CSc1nnc(-c2ccncc2)n1CCCN1CCCC1=O | 0.93% (inactive)
CCN(CC(=O)NCCc1ccccc1)S(=O)(=O)c1ccc(C)cc1 | -0.83% (inactive)
CC(=O)NS(=O)(=O)c1ccc(NC(=O)/C=C/c2ccccc2Cl)cc1 | 6.43% (inactive)
Nc1c(N(CCO)C(=O)C2CCCCC2)c(=O)[nH]c(=O)n1Cc1ccccc1 | 5.19% (inactive)
CC1(C)Oc2ccc3ccc(=O)oc3c2/C(=C/NCCO)C1=O | 2.48% (inactive)
